# Assay outcomes deposited in PubChem BioAssay by Small Molecule Screening Facility, UW Madison.
# This is one part of a sample in which hits are shown more often than they occur.
# RMI-FANCM inh: disruptors of RMI1/RMI2 association with MM2 peptide – biochemical, fluorescence polarization, human, primary screen; FP signal (polarization) at 33 µM; RMI core complex (RMI1/RMI2) binding to FANCM MM2 peptide, human; actives 0.58% (n = 70,000); RMI core complex with F-MM2 peptide; hits give low values; AID 1159607, 2016; in the data active means FP signal below about 40
# * marks the source's active call; other numbers are inactive results; ! = a repeat was not active.
SMILES,RMI-FANCM inh
O=[N+]([O-])c1ccccc1S(=O)(=O)Nc1ccc(-c2nc3cccnc3s2)cc1,60
Cn1c(-c2ccccc2)c[nH]c1=S,60
Cc1nc(-n2nc(-c3ccco3)cc2NC(=O)CSCc2ccccc2)[nH]c(=O)c1C,35*
COc1cc2cc3c4cc(OC)c(OC)cc4cc[n+]3c(C)c2cc1OC,12*!
NC(=O)c1ccc[n+](CC(=O)c2ccc(Cl)c(Cl)c2)c1,62
O=C1c2cccc3c(N4CCSCC4)ccc(c23)C(=O)N1c1ccccc1,43
O=C(OCc1nc2ccccc2s1)c1nc2ccccc2s1,62
Cc1cc(NC(=O)CN2CC3CC(C2)c2cccc(=O)n2C3)nc2c1c(=O)oc1ccccc12 (stereo not drawn),31*!
CCCN1CCCc2cc(CCNC(=O)C(=O)NC(C)C)ccc21,67
CCOC(=O)c1ccc(N)cc1,56
CC1=C(C)CC2C(=O)N(C(Cc3ccccc3)C(=O)O)C(=O)C2C1 (stereo not drawn),57
COC(=O)c1sc(-c2ccc(Cl)cc2)cc1NC(=O)c1ccc2c(c1)CCO2,52
CCOC(=O)c1sc(NC(=O)CSc2nc(=O)n(CCN(C)C)c3c2CCCC3)nc1C,54
NC(=O)c1ccccc1NC(=O)Cc1csc(Nc2cccc(C(F)(F)F)c2)n1,66
Cc1ccccc1CSc1n[nH]c(=O)c2cc(-c3cccs3)nn12,71
COC(=O)C1Cc2ccc(C)cc2C(=O)O1 (stereo not drawn),62
COc1cc(O)c2c(c1)C(=O)c1cc(C)cc(O)c1C2=O,55
Cc1cccc(NC(=O)CSc2ccc(NC(=O)c3ccccc3)nn2)c1,143
COc1ccc(C(CC(=O)NCc2ccccc2)Sc2n[nH]c(-c3ccc(F)cc3)n2)cc1 (stereo not drawn),119
COc1ccccc1N=Cc1ccccc1OC(=O)c1ccccc1Br,58
S=c1nccc(-c2ccc(-c3cccs3)s2)[nH]1,33*
CCN(CC)CCN(C(=O)c1ccc(S(=O)(=O)N(CC)c2ccccc2)cc1)c1nc2cc3c(cc2s1)OCCO3,40*
CC1CCN(Cc2cc(Cl)c(O)c(Cl)c2)CC1,64
Cc1ccc(NC(=O)C(=O)NCC(c2ccc3c(c2)CCCN3C)N2CCN(C)CC2)cc1Cl (stereo not drawn),69
COC(=O)c1ccc(CSc2nc(=O)n3ccc(C)cc3n2)o1,48
SMILES,RMI-FANCM inh
C[C@]12CC[C@@H]3c4ccc(OS(=O)(=O)O)cc4CC[C@H]3[C@@H]1CCC2=O,33*!
COc1ccccc1C(=O)NCC(c1ccco1)N1CCc2ccccc2C1 (stereo not drawn),60
O=S(=O)(c1ccc(-c2nc(-c3ccc(Cl)cc3)cs2)cc1)N1CCOCC1,50
COCCN1CCC(CNC(=O)C(=O)NCc2ccccc2)CC1,73
O=C(O)C1CCCCC1C(=O)N1CCNCC1 (stereo not drawn),62
CCOC(=O)c1sc(NC(=O)c2cc(C)on2)nc1-c1ccccc1,56
COc1ccccc1NC(=O)Cn1ccn(-c2cc(Cl)ccc2C)c(=O)c1=O,52
CCOC(=O)N1CCc2c(sc(NC(=O)CS(=O)(=O)c3ccccc3)c2C#N)C1,65
C=Cc1c(C)c2cc3[nH]c(cc4nc(cc5nc(cc1[nH]2)C(C)=C5CCC(=O)O)C(CCC(=O)O)=C4C)c(C)c3C=C,40
COc1ccc(-c2cc(-c3ccccc3)nc3sc(C(=O)NCC4CCCO4)c(N)c23)cc1 (stereo not drawn),9*
O=C1CN(C(=O)c2sc3ccccc3c2Cl)c2ccccc2N1,57
Cc1cc(NC(=O)C2CCN(S(=O)(=O)c3ccc(F)cc3)CC2)n(C(C)C)n1,68
CC1CCc2oc3c(cc(NS(=O)(=O)c4cccs4)c4ccccc43)c2C1 (stereo not drawn),64
Cc1cc(=O)[nH]c(-n2nc(C)c(CCC(=O)O)c2C)n1,72
O=C(Cc1ccccc1)Nc1cccc(-c2ccc3nnc(-c4cccnc4)n3n2)c1,88
COc1ccc(-c2nc(SC(CC(=O)NCCN3CCOCC3)c3ccc(OC)cc3)n[nH]2)cc1 (stereo not drawn),22*
O=C(NNC(=O)c1cccc2ccccc12)c1cccn(Cc2ccc(F)cc2)c1=O,70
O=[N+]([O-])c1cnc(Sc2ccc(C(F)(F)F)cn2)s1,58
COc1cc(C(=O)O/N=C\c2ccccc2OC(F)(F)F)cc(OC)c1OC,50
COc1ccc(CCS(=O)(=O)Nc2ccc3c(c2)N(C(=O)c2ccccc2)CCC3)cc1,69
O=c1oc2c(Cl)cc(Cl)cc2cc1-c1nc2ccccc2[nH]1,40*
CC(=O)N1CCN(c2ccnc3c2c(=O)n(CC(=O)NC(C)(C)C)c(=O)n3C)CC1,64
Cn1cccc(C(=O)Nc2ccc3c(c2)N(C(=O)c2cccs2)CC3)c1=O,66
O=C(O[C@@H]1Cc2c(O)cc(O)cc2O[C@@H]1c1cc(O)c(=O)c2c(O)c(O)cc([C@H]3Oc4cc(O)cc(O)c4C[C@H]3O)c2c1)c1cc(O)c(O)c(O)c1,46
CCOC(=O)c1cc(C#N)c(Sc2ccccc2)nc1C(F)(F)F,53
SMILES,RMI-FANCM inh
COC(=O)c1sc(SC)c(C#N)c1-c1ccco1,57
CCOC(=O)c1c(N=c2oc3c(OC)cccc3cc2C(=O)Nc2ccc(C)cc2)sc2c1CCCC2,58
C/C=C/C(=O)Nc1cc(C)nn1-c1nc2c(c(=O)[nH]1)CCC2,70
CCOCCCNC(=O)c1sc2c(cnc3ccc(OC)cc32)c1-c1ccccc1,59
Cc1nc2ccc(NC(=O)c3ccc(F)c(F)c3)cc2c(=O)n1-c1ccc(F)cc1,95
O=c1c2scc(-c3ccccc3)c2ncn1Cc1cccc(Cl)c1,63
COC(=O)C1=C(C)NC(C)=C(C(=O)OC(C)C)C1c1cccc2nonc12 (stereo not drawn),58
O=c1[nH]c2c(s1)C1c3ccccc3OCC1CS2 (stereo not drawn),-9
Cc1ccc(C(C)C)c(OCC(=O)N=Nc2c(O)[nH]c3ccc([N+](=O)[O-])cc23)c1,11*
Oc1c(Br)cc(Br)cc1C=Nc1cccc(Cl)c1,20*
Cc1cccc(CC(=O)Nc2ccc3c(c2)N(CCC(C)C)C(=O)C(C)(C)CO3)c1,76
Cc1ccc(S(=O)(=O)N2CCCC(C(=O)Nc3cc(C)nn3C(C)C)C2)cc1 (stereo not drawn),65
COc1ccc(CCN2C(=O)/C(=C/c3ccc(-c4ccc(S(N)(=O)=O)cc4)o3)SC2=S)cc1OC,57
N#CC(C#N)=C1CCC(=C(C#N)C#N)CC1,31*
CCOc1ccc(NC(=O)c2ccc(=O)n(Cc3ccc(F)cc3)n2)cc1,63
Cc1ccc(-c2ccc(N3CCN(S(=O)(=O)c4ccccc4Cl)CC3)nn2)c(C)c1,80
O=C(O)c1cccc(Cl)c1C(=O)O,58
CCOc1ccccc1NC(=O)CSc1nc2c(sc(=S)n2-c2ccccc2)c(=O)[nH]1,61
O=C(COc1ccc2ccccc2c1)NCC(c1ccco1)N1CCc2ccccc21 (stereo not drawn),50
CCCc1c2c(cc3c(=O)cc(C(=O)OCC)oc13)CCCC2,32*
COc1cc(OC)cc(C(=O)NCC(c2cccc3ccccc23)N(C)C)c1 (stereo not drawn),54*
CC1CCN(C2=NC(=O)/C(=C\c3ccccc3)S2)CC1,58
Cc1ccccc1NC(=O)/C=C\C(N)=O,60
O=C(CSc1nnc2nnc3ccccc3n12)N1CCOCC1,17*
N#Cc1c(SCC(=O)Nc2ccccc2)nc2c(c1-c1ccc(OCc3ccccc3)cc1)CCCC2,57
SMILES,RMI-FANCM inh
O=C1Sc2cccc3cccc1c23,58*
O=C(Nc1csc(-c2ccc(Oc3ccc(-c4nc(NC(=O)c5nc6ccccc6s5)cs4)cc3)cc2)n1)c1nc2ccccc2s1,31*
O=C(C1CCCCN1S(=O)(=O)c1cccs1)N1CCOCC1 (stereo not drawn),56
CCN(CC)CCN(C(=O)c1ccc(S(=O)(=O)N(CC)c2ccccc2)cc1)c1nc2ccc(C)cc2s1,101
Cc1sc(-c2ccccc2)nc1CC(=O)NNC(=O)Nc1ccc(OC(F)(F)F)cc1,61
COc1ccc(Oc2ccc([N+](=O)[O-])cc2-c2nc(-c3ccccn3)no2)cc1,59
COc1ccc(Oc2ccc([N+](=O)[O-])c3nonc23)cc1,4*
